# Screening data from PubChem.
# Sa ugtP lethal: growth inhibition of ugtP-null S. aureus, primary screen, RN4220 ugtP deletion, OD600; 16 h; growth inhibition, % (concentration not given with the values); actives 0.54% (n = 330,000); AID 1259309, 2017; in the data active = growth inhibition above about 68%;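 also: plate controls were untreated wells for no effect and antibiotic for full effect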
# RN4220 kill: growth inhibition of S. aureus RN4220, primary screen, OD600 | inhibition, % (test concentration not listed) | 16 h | actives 0.33% (n = 330,000) | AID 1259311, 2017; in the data active = inhibition above about 85%;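 also: plate controls were untreated cells for no effect and reference antibiotic for full effect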
# Vc quorum ag: inducers of Vibrio cholerae quorum light production without autoinducers, primary screen, BH1578 luxS cqsA deficient, single point; V. cholerae BH1578 lux reporter, luminescence, 6 h; activation, % at 18.7 µM; actives 0.16% (n = 350,000); in the data active = activation mostly above about 9.7%, no sharp cut-off
# Mtb bLac sens: beta-lactam sensitization of Mtb H37Rv, H37Rv; inhibition, % at 25 µM; M. tuberculosis H37Rv growth with meropenem, percent inhibition; actives 0.27% (n = 330,000); call rule not given here;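 also: growth measured after seven days incubation then overnight dye step; 0% = bacteria only wells and 100% = bacteria with antibiotic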
# PfHsp40 rescue: rescue of yeast from PfHsp40 toxicity, primary screen, S. cerevisiae, ATP luminescence; S. cerevisiae expressing PfHsp40, growth rescue; growth rescue, % at 12.5 µM; actives 0.68% (n = 340,000); AID 504582, 2011; in the data active = growth rescue above about 28%, passing the limit was not always enough;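 also: yeast W303a lacking pdr1 and pdr3 grown in galactose medium; growth measured after three days at 30 °C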
# * hit, by the source's call; i = inactive; · = not tested or not shown; + = active, no number. Compounds with a hit are over-represented: about 1.2% of the library has one in this group of screens.
SMILES,Sa ugtP lethal,RN4220 kill,Vc quorum ag,Mtb bLac sens,PfHsp40 rescue
COc1ccc(C(NC(N)=O)c2ccccc2)cc1 (stereo unspecified),9,2,0,9,73*
COc1ccc(C(=O)ON=C(C)c2ccccc2)cc1,4,3,·,·,·
Clc1nssc1=Nc1ccc(Br)cc1,12,7,i,·,-1
CCCCCCCCCCS(=O)(=O)NN=Cc1ccccc1OC,97*,4,·,·,·
Cc1ccc2c(c1)CC1(CN2C)C(=O)NC(=O)N(c2ccccc2C)C1=O (stereo unspecified),1,1,i,0,0
CC12CN3CC(C)(CN(C1)C3c1ccccc1Cl)C2O (stereo unspecified),-11,6,-1,-9,0
O=S(=O)(NCCSCc1ccc(Cl)c(Cl)c1)c1ccc2c(c1)OCCO2,42,-8,i,-6,42*
CCOC(=O)Cc1csc(NC(=O)c2c(O)c3ccccc3n(CCC(C)C)c2=O)n1,100*,96*,0,100,-1
O=C(C(=CO)N=Nc1cccc(C(F)(F)F)c1)c1ccccc1,4,-5,·,·,·
CCN(CC)c1ccc(/C=N/NC(=O)c2cccc(S(=O)(=O)Nc3ccccc3OC)c2)c(O)c1,·,·,0,4,105*
COc1ccc(C(=O)NC(=S)NNC(=O)c2cccc(C)c2)cc1,49,72,·,98,·
Cc1nn(-c2ccccc2)c2sc(C(=O)OCc3nnc(-c4ccccc4)o3)cc12,-13,2,22*,1,1
COc1ccccc1NN=Cc1ccc2c(c1)OCO2,16,3,·,·,·
CC(C)(C)c1ccc(OCc2ccc(C(=O)NN=Cc3ccc(O)c(O)c3)cc2)cc1,94*,47,·,·,·
O=C(Nc1nnc(-c2ccccc2)o1)c1cccc(N2C(=O)CCC2=O)c1,·,·,-3,-9,-1
CCN(CC)S(=O)(=O)c1ccc(-c2nnc(SCc3nnc(-c4ccc(C)cc4)o3)n2CC)cc1,-4,7,0,-7,45*
O=C(O)CCN1C(=O)/C(=C/c2cn(-c3ccccc3)nc2-c2cccs2)SC1=S,93*,38,-1,·,·
COc1cc2ccccc2nn1,5,2,0,5,0
COCc1ccc(-c2c(-c3cccc(OC)c3)sc3ccc(OC)cc23)cc1,33,-3,-1,35,0
O=C(CSc1nnc(-c2ccc3c(c2)OCO3)o1)Nc1ncc(C(F)(F)F)cc1Cl,97*,75,1,83,0
CC(C)=CCc1c(O)cc(O)c2c(=O)c3c(CC=C(C)C)c(O)ccc3oc12,100*,100*,·,7,·
S=c1[nH]nc(Cc2cccs2)n1-c1ccccc1Cl,-3,1,0,4,-1
O=C(Nc1nc2ccc(SC(F)F)cc2s1)c1ccc(NS(=O)(=O)c2ccc(F)c(F)c2)cc1,100*,100*,0,100,-2
CC(=O)c1cccc(NS(=O)(=O)c2ccc(N/C=C\C(=O)c3ccc(C)cc3)cc2)c1,-7,3,0,-10,1
COc1cc(/C=C/c2nc3ccccc3c(=O)n2-c2cccc(O)c2)ccc1O,99*,99*,-1,43,-1
SMILES,Sa ugtP lethal,RN4220 kill,Vc quorum ag,Mtb bLac sens,PfHsp40 rescue
O=C1C2C(C=Cc3ccccc3)N3C(=O)CN(CCO)C(=O)[C@@]3(Cc3ccccc3)C2C(=O)N1c1ccccc1 (stereo partly specified),-8,4,·,·,·
Cc1ccc2cc(COC(=O)c3ccco3)c(=O)[nH]c2c1,-7,5,17*,-3,0
Cc1ccc(S(=O)(=O)N2[C@@H](c3ccc(C(C)(C)C)cc3)C(C(=O)O)=CC[C@H]2c2ccc(Cl)cc2)cc1,80,99*,-1,2,0
COc1ccc(N2CC(C(=O)NN=Cc3ccc([N+](=O)[O-])cc3)CC2=O)cc1 (stereo unspecified),1,1,·,·,·
COc1ccc(-c2nc3ccc([N+](=O)[O-])cc3[nH]2)cc1,6,3,-1,3,22
Cn1c(O)c(C=NNC(=O)c2cc3ccccc3cc2O)c2ccccc21,93*,31,·,·,·
CCCCC1CNCCN1CCCc1cc(OC)c(OC)c(OC)c1 (stereo unspecified),-2,3,·,·,·
CCCCCCn1c(=O)c(C(=O)Nc2cnccn2)c(O)c2ccccc21,92*,35,0,100,-2
Cc1ccccc1OCc1n(CC(=O)OC2CC(C)CCC2C(C)C)c2ccccc2[n+]1C (stereo unspecified),101*,100*,0,99,10
ON=Cc1cc(Br)ccc1OCc1ccc(F)cc1,74,-1,·,·,·
Cn1c(C=NNc2nc3ccccc3[nH]2)nc2ccccc21,0,-2,·,·,·
CC1CCC(C(C)C)C(OC(=O)Cn2c(-c3ccc(Cl)cc3)[n+](C)c3ccccc32)C1 (stereo unspecified),100*,100*,i,100,0
CCC1Oc2ccccc2N(CC(=O)NC2CCCC2)C1=O (stereo unspecified),30,1,0,-2,0
Nc1nnn(CC(=O)NN=Cc2ccccc2Cl)n1,0,21,·,·,·
N/C(=N\OC(=O)CCCOc1ccc(Cl)cc1Cl)c1ccncc1,2,-2,5,4,170*
COc1cccc2c1C(=O)c1c(O)c3c(c(O)c1C2=O)C[C@@](O)(C(=O)CO)C[C@@H]3OC1CC(N)C(O)C(C)O1 (stereo partly specified),·,·,i,·,3
CC/C(=N\NC(=O)CNC(=O)/C=C/c1ccco1)c1ccccc1,·,·,17*,-5,0
O=C(c1cc2nc(-c3ccc(F)cc3)cc(C(F)(F)F)n2n1)N1CCCCC1c1cccnc1 (stereo unspecified),+,86,0,99,-1
FC(F)(F)c1cc(C(F)(F)F)c2ccc(N3CCN(c4ccc(Cl)cc4)CC3)nc2n1,48,41,i,3,-1
COC(=O)C1Cc2ccccc2CN1C(=O)CCl (stereo unspecified),0,-1,-2,98,41*
CCn1c(=O)c(C(=O)NNS(=O)(=O)c2ccc(NC(=O)OC)cc2)c(O)c2ccccc21,7,7,-1,4,1
C=CCC(CC(=O)NCCO)C(=O)NCCOC(=O)C(CC=C)CC(=O)OC(C)(C)C (stereo unspecified),-5,2,·,·,·
Cc1ccc(C=CC2=NN(C)C(=O)CC2)cc1,-3,7,·,·,·
Cc1cc(N2CCCCC2)nc(-c2ccc(Br)cc2)n1,87*,-2,i,48,-1
Nc1nonc1C(=O)NN=Cc1cccc([N+](=O)[O-])c1,-3,2,·,·,·
O=C1c2ccccc2NC(c2ccc([N+](=O)[O-])cc2)N1O (stereo unspecified),3,8,-1,-3,37*
CC1CCC(C(C)C)C(OC(=O)COC(=O)c2ccccc2N)C1 (stereo unspecified),94*,-1,i,23,1
